PubChem BioAssay AID1159580 (chemical genetic matrix, 2015)
Where “and” joins values, the source holds several entries; their conditions need not be identical. Equal entries are not always repeated. Among all 5,500 compounds or so, about 2,000 (36%) were called active. Another 18% or so got no clear call; they are omitted. Rule as the data show it: active = normalized growth mostly below about 0.91 (no sharp cut-off); inconclusive = no clear call, values can overlap the other calls; inactive = mostly above about 0.92. The list shows a part of the results.

Assay: chemical genetic growth profiling, strain panel (AID 1159580);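 also: tested at 20 µM; growth read once vehicle control cultures reached saturation at 30 °C; 1 = growth at the plate median or of vehicle wells; lower values mean less growth of the strain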
Conditions: S. cerevisiae deletion strains, growth OD
[1] = locus YHR030C, strain SLT2, hits give low values
[2] = locus YHR079C, strain IRE1, hits give low values
[3] = locus YJL095W, strain BCK1, hits give low values
[4] = locus YJR066W, strain TOR1, hits give low values
[5] = locus YLR113W, strain HOG1, hits give low values
[6] = locus YMR263W, strain SAP30, hits give low values
[7] = locus YMR307W, strain GAS1, hits give low values
[8] = locus YNL183C, strain NPR1, hits give low values
[9] = locus YOR231W, strain MKK1, hits give low values
[10] = locus YPL241C, strain CIN2, hits give low values
[11] = locus YPL256C, strain CLN2, hits give low values

Measured: normalized growth

NCCCNCCCCNCCCN
inactive: locus YAL040C, strain CLN3, hits give low values 0.997 | locus YCL061C, strain MRC1 (second series), hits give low values 1.01 | locus YDR363W, strain ESC2, hits give low values 1.02 | locus YER002W, strain NOP16, hits give low values 1.02 | locus YGR078C, strain PAC10, hits give low values 1.01 | [1] 1.01 | [2] 0.994 | [3] 0.98 | [4] 0.925 | [5] 0.975 | [6] 0.995 | [7] 1.01 | locus YNL128W, strain TEP1, hits give low values 0.962 | locus YNL175C, strain NOP13, hits give low values 0.978 | [8] 0.93 | locus YNL197C, strain WHI3, hits give low values 0.992 | locus YNL224C, strain SQS1, hits give low values 0.986 | locus YOR083W, strain WHI5 (second series), hits give low values 0.994 | [9] 0.999 | [10] 1 | [11] 1.02

CC(C)=CC1C(C(=O)O)C1(C)C (stereo not given)
inactive: locus YAL013W, strain DEP1, hits give low values 0.988 | locus YAL021C, strain ccr4, hits give low values 0.989 | locus YAL026C, strain drs2, hits give low values 0.962 | locus YAL030W, strain snc1, hits give low values 0.976 | locus YBL061C, strain skt5, hits give low values 0.963 | locus YBR009C, strain hhf1, hits give low values 0.939 | locus YBR021W, strain FUR4, hits give low values 1.03 | locus YBR023C, strain chs3, hits give low values 0.966 | locus YBR171W, strain sec66, hits give low values 0.96 | locus YBR229C, strain ROT2, hits give low values 0.996 | locus YBR231C, strain swc5, hits give low values 0.985 | locus YBR279W, strain paf1, hits give low values 0.976 | locus YCL011C, strain gbp2, hits give low values 0.962 | locus YCL016C, strain dcc1, hits give low values 0.987 | locus YCL029C, strain bik1, hits give low values 0.981 | locus YCL061C, strain MRC1, hits give low values 0.987 | locus YCL069W, strain vba3, hits give low values 0.972 | locus YCR088W, strain abp1, hits give low values 0.983 | locus YDL005C, strain med2, hits give low values 0.976 | locus YDL035C, strain GPR1, hits give low values 0.998 | locus YDL040C, strain nat1, hits give low values 0.965 | locus YDL074C, strain BRE1, hits give low values 1.01 | locus YDL101C, strain DUN1, hits give low values 1.02 | locus YDL185W, strain tfp1, hits give low values 0.954 | locus YDL192W, strain arf1, hits give low values 0.966 | locus YDR001C, strain nth1, hits give low values 0.962 | locus YDR069C, strain doa4, hits give low values 0.967 | locus YDR101C, strain arx1, hits give low values 0.979 | locus YDR137W, strain rgp1, hits give low values 0.97 | locus YDR150W, strain NUM1, hits give low values 0.983 | locus YDR159W, strain sac3, hits give low values 0.959 | locus YDR162C, strain NBP2, hits give low values 1.08 | locus YDR195W, strain ref2 0.997 | locus YDR297W, strain sur2, hits give low values 0.979 | locus YDR318W, strain mcm21, hits give low values 0.977 | locus YDR334W, strain swr1, hits give low values 0.976 | locus YDR335W, strain msn5, hits give low values 0.977 | locus YDR388W, hits give low values 0.98 | locus YDR392W, strain spt3, hits give low values 0.883 | locus YDR502C, strain sam2, hits give low values 1.01 | locus YEL003W, strain gim4, hits give low values 0.971 | locus YEL037C, strain rad23, hits give low values 0.966 | locus YEL061C, strain CIN8 (second series), hits give low values 0.967 | locus YEL061C, strain CIN8, hits give low values 0.996 | locus YER015W, strain faa2, hits give low values 0.983 | locus YER016W, strain bim1, hits give low values 0.982 | locus YER110C, hits give low values 0.951 | locus YER111C, strain swi4, hits give low values 0.972 | locus YER155C, strain BEM2 (second series), hits give low values 0.972 | locus YER155C, strain BEM2, hits give low values 0.999 | locus YER167W, strain BCK2, hits give low values 0.997 | locus YFR010W, strain ubp6, hits give low values 0.972 | locus YGL078C, strain dbp3, hits give low values 0.991 | locus YGL086W, strain mad1, hits give low values 0.967 | locus YGL167C, strain pmr1, hits give low values 0.969 | locus YGL173C, strain kem1, hits give low values 0.959 | locus YGL227W, strain vid30, hits give low values 0.968 | locus YGL240W, strain doc1, hits give low values 0.974 | locus YGL248W, strain PDE1, hits give low values 1.04 | locus YGL253W, strain hxk2, hits give low values 0.993 | locus YGR135W, strain pre9, hits give low values 1 | locus YGR229C, strain SMI1, hits give low values 1.05 | locus YGR252W, strain gcn5, hits give low values 1.15 | locus YHR013C, strain ard1, hits give low values 0.956 | locus YHR027C, strain rpn1, hits give low values 0.973 | [1] 0.992 and 0.957 | locus YHR079C, strain IRE1 (second series), hits give low values 0.988 | [2] 0.957 | locus YHR094C, strain hxt1, hits give low values 0.968 | locus YHR129C, strain ARP1, hits give low values 0.997 | locus YHR142W, strain chs7, hits give low values 1.02 | locus YHR200W, strain rpn10, hits give low values 0.979 | locus YIL066C, strain RNR3, hits give low values 1.02 | locus YIL073C, strain SPO22, hits give low values 0.967 | locus YIL125W, strain kgd1, hits give low values 0.98 | locus YIR030C, strain dcg1, hits give low values 0.979 | locus YJL092W, strain hpr5, hits give low values 0.985 | locus YJL095W, strain BCK1 (second series), hits give low values 0.985 | [3] 1.08 and 0.996 | locus YJL115W, strain asf1, hits give low values 0.975 | locus YJL129C, strain trk1, hits give low values 0.981 | locus YJL134W, strain LCB3, hits give low values 0.99 | locus YJL154C, strain vps35, hits give low values 0.96 | locus YJL164C, strain tpk1, hits give low values 1.01 | locus YJL166W, strain qcr8, hits give low values 0.979 | locus YJL168C, strain set2, hits give low values 0.991 | locus YJL187C, strain SWE1 (second series), hits give low values 1.04 | locus YJL187C, strain SWE1, hits give low values 0.972 | locus YJR043C, strain POL32, hits give low values 1.04 | [4] 0.905 | locus YKL009W, strain mrt4, hits give low values 0.963 | locus YKL068W, hits give low values 0.988 | locus YKL085W, strain MDH1 (second series), hits give low values 0.971 | locus YKL085W, strain MDH1, hits give low values 0.971 | locus YKL160W, strain elf1, hits give low values 1.04 | locus YKL190W, strain CNB1, hits give low values 0.991 | locus YKR001C, strain vps1, hits give low values 0.973 | locus YKR026C, strain gcn3, hits give low values 0.977 | locus YKR091W, strain srl3, hits give low values 0.973 | locus YLL001W, strain dnm1, hits give low values 0.999 | locus YLL026W, hits give low values 0.982 | locus YLL041C, strain sdh2, hits give low values 0.984 | locus YLR027C, strain aat2, hits give low values 0.987 | locus YLR039C, strain RIC1, hits give low values 1.04 | locus YLR058C, strain SHM2, hits give low values 1.02 | locus YLR102C, strain apc9, hits give low values 0.957 | [5] 1.04 | locus YLR221C, strain rsa3, hits give low values 1 | locus YLR258W, strain gsy2, hits give low values 0.963 | locus YLR262C, strain YPT6 (second series), hits give low values 1 | locus YLR262C, strain YPT6, hits give low values 1.04 | locus YLR268W, strain sec22, hits give low values 0.972 | locus YLR320W, strain mms22, hits give low values 0.989 | locus YLR330W, strain CHS5, hits give low values 0.984 | locus YLR342W, strain FKS1 (second series), hits give low values 1.03 | locus YLR342W, strain FKS1, hits give low values 0.959 | locus YLR357W, strain rsc2, hits give low values 0.963 | locus YLR370C, strain arc18, hits give low values 0.976 | locus YLR371W, strain rom2, hits give low values 0.968 | locus YLR384C, strain iki3, hits give low values 0.981 | locus YLR418C, strain cdc73, hits give low values 1.02 | locus YML016C, strain PPZ1, hits give low values 0.999 | locus YML032C, strain rad52, hits give low values 1 | locus YML120C, strain ndi1, hits give low values 0.987 | locus YML124C, strain tub3, hits give low values 0.973 | locus YMR058W, strain fet3, hits give low values 0.966 | locus YMR078C, strain ctf18, hits give low values 0.975 | locus YMR125W, strain sto1, hits give low values 0.914 | locus YMR129W, hits give low values 0.965 | locus YMR205C, strain PFK2, hits give low values 0.932 | locus YMR223W, strain ubp8, hits give low values 0.988 | locus YMR231W, strain pep5, hits give low values 0.968 | [6] 1.01 | [7] 1.24 | locus YNL067W, strain RPL9B, hits give low values 1.05 | locus YNL071W, strain lat1, hits give low values 0.977 | locus YNL153C, strain GIM3, hits give low values 1.05 | [8] 0.971 | locus YNL209W, strain ssb2, hits give low values 0.977 | locus YNL233W, strain BNI4, hits give low values 1.07 | locus YNL248C, strain rpa49, hits give low values 1.01 | locus YNL250W, strain rad50, hits give low values 0.965 | locus YNL271C, strain bni1, hits give low values 0.973 | locus YNL298W, strain CLA4, hits give low values 0.99 | locus YNL307C, strain MCK1, hits give low values 0.988 | locus YNL322C, strain KRE1 (second series), hits give low values 0.973 | locus YNL322C, strain KRE1, hits give low values 0.998 | locus YNR049C, strain mso1, hits give low values 0.966 | locus YNR052C, strain pop2, hits give low values 0.972 | locus YOL006C, strain TOP1, hits give low values 1.06 | locus YOL012C, strain htz1 1.34 | locus YOL147C, strain pex11, hits give low values 0.989 | locus YOR001W, strain rrp6, hits give low values 1.01 | locus YOR061W, strain CKA2, hits give low values 1.01 | locus YOR069W, strain VPS5, hits give low values 0.992 | locus YOR070C, strain gyp1, hits give low values 0.985 | locus YOR080W, strain dia2, hits give low values 0.965 | locus YOR083W, strain WHI5, hits give low values 1.05 | locus YOR106W, strain vam3, hits give low values 1.01 | locus YOR136W, strain idh2, hits give low values 0.979 | locus YOR144C, strain elg1, hits give low values 1 | locus YOR184W, strain ser1, hits give low values 0.963 | [9] 0.954 | locus YOR265W, strain rbl2, hits give low values 0.986 | locus YOR270C, strain vph1, hits give low values 0.975 | locus YOR290C, strain snf2, hits give low values 0.925 | locus YOR316C, strain cot1, hits give low values 0.974 | locus YPL051W, strain arl3, hits give low values 1 | locus YPL055C, strain LGE1, hits give low values 1.06 | locus YPL078C, strain atp4, hits give low values 1 | locus YPL106C, strain sse1, hits give low values 0.972 | locus YPL240C, strain hsp82, hits give low values 0.997 | [10] 0.998 | [11] 0.975 | locus YPR119W, strain clb2, hits give low values 0.96 | locus YPR141C, strain kar3, hits give low values 0.969 | locus YPR163C, strain tif3, hits give low values 0.992 | locus YPR167C, strain met16, hits give low values 0.941 | strain wtn01, hits give low values 0.979
